# Shown are actives, neighbours in structure and some others; about 1.2% of the full set was active somewhere.
# NOD2-RIPK2 inh = NOD2-RIPK2 binding disruptors in cells, primary screen, fluorescence, CHO cells, BLA complementation. Receptor-interacting serine/threonine-protein kinase 2 (Homo sapiens), O43353. CCF4 ratio. inhibition, % at 4.98 µM. actives 0.38% (n = 360,000); in the data active = inhibition above about 21%
# ABHD5-PLIN5 inh = ABHD5-PLIN5 interaction inhibitors, primary screen, cell lysate, split luciferase complementation, luminescence; Perilipin-5 (Homo sapiens) + 1-acylglycerol-3-phosphate O-acyltransferase ABHD5 (Homo …; Split G. princeps luciferase complementation, 4 h; inhibition, % at 4 µM; actives 0.78% (n = 360,000);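 active = inhibition above the mean inhibition across every tested compound plus 3 SD, cut at about 22% in these data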
# TLR9-MyD88 block = inhibitors of TLR9-MyD88 association in cells, primary screen, cell-based, CHO, BLA complementation, fluorescence | Toll-like receptor 9 (Homo sapiens) + Myeloid differentiation primary response protein … | CCF4 FRET ratio | inhibition, % at 4.98 µM | actives 0.21% (n = 340,000);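 active = inhibition above the mean over all tested compounds plus 3 SD, cut at about 21% in these data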
# Target sequence (Q99836 whole entry, looked up): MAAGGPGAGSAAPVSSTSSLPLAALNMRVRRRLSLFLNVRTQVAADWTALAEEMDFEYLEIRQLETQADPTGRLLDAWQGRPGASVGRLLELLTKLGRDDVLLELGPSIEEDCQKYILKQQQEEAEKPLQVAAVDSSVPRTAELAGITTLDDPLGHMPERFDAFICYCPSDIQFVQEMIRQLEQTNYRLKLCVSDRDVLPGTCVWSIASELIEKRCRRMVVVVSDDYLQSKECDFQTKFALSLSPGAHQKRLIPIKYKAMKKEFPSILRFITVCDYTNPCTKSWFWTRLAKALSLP
# Target sequence (Q9NR96 whole entry, looked up): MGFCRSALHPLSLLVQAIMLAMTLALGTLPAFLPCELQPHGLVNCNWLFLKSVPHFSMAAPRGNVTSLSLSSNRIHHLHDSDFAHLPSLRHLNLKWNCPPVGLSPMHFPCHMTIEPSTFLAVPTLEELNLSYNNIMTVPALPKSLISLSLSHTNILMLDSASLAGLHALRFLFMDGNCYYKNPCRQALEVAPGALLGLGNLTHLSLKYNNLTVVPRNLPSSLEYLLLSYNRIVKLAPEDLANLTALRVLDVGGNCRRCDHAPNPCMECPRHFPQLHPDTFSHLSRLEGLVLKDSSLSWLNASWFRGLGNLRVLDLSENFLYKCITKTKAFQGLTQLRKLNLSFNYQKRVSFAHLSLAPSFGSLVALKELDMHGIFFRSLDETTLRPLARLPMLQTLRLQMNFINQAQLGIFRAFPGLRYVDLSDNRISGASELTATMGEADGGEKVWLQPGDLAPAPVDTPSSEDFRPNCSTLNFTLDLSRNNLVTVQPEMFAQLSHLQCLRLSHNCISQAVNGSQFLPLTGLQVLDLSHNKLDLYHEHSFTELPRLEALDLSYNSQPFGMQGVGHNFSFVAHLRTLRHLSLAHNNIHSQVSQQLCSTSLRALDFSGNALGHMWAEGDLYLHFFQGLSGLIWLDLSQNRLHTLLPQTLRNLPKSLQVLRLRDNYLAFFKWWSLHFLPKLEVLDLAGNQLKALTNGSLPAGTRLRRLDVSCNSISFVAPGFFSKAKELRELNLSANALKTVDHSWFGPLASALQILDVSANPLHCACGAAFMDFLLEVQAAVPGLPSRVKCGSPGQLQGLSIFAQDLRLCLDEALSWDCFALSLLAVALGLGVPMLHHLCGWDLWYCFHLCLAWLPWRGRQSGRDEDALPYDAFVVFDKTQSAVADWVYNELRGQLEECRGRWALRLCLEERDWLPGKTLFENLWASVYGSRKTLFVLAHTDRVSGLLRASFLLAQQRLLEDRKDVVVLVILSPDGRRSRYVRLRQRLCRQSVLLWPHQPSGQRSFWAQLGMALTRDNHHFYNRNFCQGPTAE
# TLR4 MyD88 comp = inhibitors of TLR4-MyD88 association in cells, primary screen, cell-based, HeLa CL3-4, BLA complementation, FRET ratio | Toll-like receptor 4 (Homo sapiens) + Myeloid differentiation primary response protein … | HeLa CL3-4 TLR4/MyD88 BLA complementation | inhibition, % at 8.4 µM | actives 0.18% (n = 200,000) | AID 861, 2007; in the data active = inhibition above about 25%
# TLR4-MyD88 conf = TLR4-MyD88 association inhibitors, retest, confirmation, cell-based, HeLa CL3-4, BLA complementation, FRET ratio. shares compounds with TLR4 MyD88 comp. CCF4 FRET ratio. inhibition, % at 8.4 µM. actives 50% (n = 350). AID 941, 2007;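 active = mean inhibition across three repeat runs above about 25% carried over from the earlier screen, limit read from the data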
# BLA inhibitor ct = counter-screen for TLR4-MyD88 inhibitors: beta-lactamase reporter inhibitors | shares compounds with TLR4 MyD88 comp | actives 63% (n = 350) | AID 1237 | inhibition, % at 8.4 µM | HeLa BLA reporter, CCF4 FRET ratio;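 active = mean inhibition over three repeats above about 26% taken from the earlier screen, limit read from the data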;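 also: HeLa cells stably expressing beta-lactamase reporter as counterscreen for TLR4-MyD88 inhibitors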
# Numbers stand for hits; n = inactive; x = not tested or not shown.
SMILES,NOD2-RIPK2 inh,ABHD5-PLIN5 inh,TLR9-MyD88 block,TLR4 MyD88 comp,TLR4-MyD88 conf,BLA inhibitor ct
CCSc1ncc(/C=N/Nc2ccc([N+](=O)[O-])cc2)n1C,n,n,n,44,33,55
CC(C)OC(=O)/C(C#N)=C/c1ccc(-c2ccc(SC(F)F)cc2)o1,n,n,n,26,n,n
Cc1ccc(CNC(=O)c2cccnc2Sc2cccc(Cl)c2)cc1,n,n,x,x,x,x
CCOC(=O)c1c(NC(=O)CSc2nc3cc(Cl)ccc3c(=O)n2Cc2ccco2)sc(C(=O)N(C)C)c1C,n,n,n,n,x,x
CN(C)CC(C)(C)CNC(=O)CC1C(=O)NCCN1Cc1ccc(-c2ccccc2)cc1 (stereo not drawn),n,n,n,n,x,x
C=CCOc1ccc(CNCC2CCCO2)cc1 (stereo not drawn),n,n,n,x,x,x
O=C(Nc1nc(-c2ccccc2)cs1)c1ccccc1NS(=O)(=O)c1ccc(F)cc1,n,n,n,26,n,n
COC(=O)c1ccc(-c2nc3cc(Cl)c(N)cc3s2)cc1,n,n,n,38,44,59
CCN(CC)c1ccc(/C=C/c2nc3ccccc3s2)cc1,x,x,x,56,48,76
FC(F)(F)c1ccccc1Cc1c(-c2ccco2)nc2ccc(Br)cn12,n,33.5,x,x,x,x
COc1ccc(/C=C2\CCOC2=O)cc1,n,n,n,n,x,x
COc1ccc(/C=C2\CC/C(=C\c3ccc(OC)cc3OC)C2=O)c(OC)c1,n,n,n,32,n,47
CC1CCCCC1NC(=O)COC(=O)c1c2c(nc3ccccc13)/C(=C/c1ccco1)CC2 (stereo not drawn),n,n,n,61,49,85
O=C(CCl)c1ccc2c(c1)CCN2C(=O)C1CCCCC1,n,n,n,27,32,n
CC(C)(C)c1ccc(-n2nc(C#N)c(Cl)cc2=O)cc1,72,32,x,42,30,n
O=c1c2ccccc2nc(/C=C/c2cc(Br)ccc2O)n1CCO,n,n,n,x,x,x
O=C(NCc1ccco1)c1ccccc1F,n,n,n,26,n,n
c1cc2c(cc1C1CCCCC1)c1c3n2CCN=C3CCC1,n,n,n,27,n,41
O=C(N=c1ccn(-c2nc3ccccc3nc2NS(=O)(=O)c2ccccc2)cc1)c1cccs1,n,n,n,66,n,n
O=C(CCCn1c(=O)[nH]c2ccsc2c1=O)N1CCN(Cc2ccc3c(c2)OCO3)CC1,n,n,n,26,n,n
Cc1ccc([C@@H]2[C@@H]3C(=O)N(C)C(=O)[C@@H]3[C@]3(C)C(=O)N(Cc4ccc(-c5ccccc5)cc4)CC(=O)N23)o1,n,n,n,x,x,x
COc1cccc(NC(=O)CN(C)C(=O)CCCc2c[nH]c3ccccc23)c1,n,n,n,x,x,x
O=C(CSc1n[nH]c(=O)n1C1CC1)NCc1ccccc1,n,n,n,x,x,x
Cc1ccc(N=Cc2sc(O)c3ccccc23)cc1,n,n,n,39,n,52
CCOC(=O)C1=C(CSc2nc(-c3ccccc3)ccc2C#N)OC(N)=C(C#N)C1c1ccc(OC)cc1 (stereo not drawn),n,n,n,26,n,n
SMILES,NOD2-RIPK2 inh,ABHD5-PLIN5 inh,TLR9-MyD88 block,TLR4 MyD88 comp,TLR4-MyD88 conf,BLA inhibitor ct
CC(=O)c1c(C)n([O-])c2cc(F)c(F)cc2[n+]1=O,n,n,n,28,26,n
CCNC(=O)CC1C(=O)N(c2cccc(OC)c2)C(=O)N1CCOC (stereo not drawn),n,n,n,25,n,n
COc1ccc2[nH]c3c(c2c1)CCN1C(=O)C(CC(=O)NC/C=C(\C)CCC=C(C)C)C[C@H](C(=O)N(C(C)C)C(C)C)[C@@]31C (stereo partly drawn),n,n,n,x,x,x
CN(CC(=O)Nc1ccccc1C(=O)NC1CC1)Cc1cccs1,n,n,n,x,x,x
O=c1[nH]c(/C=C/c2ccc(Cl)cc2Cl)c([N+](=O)[O-])c(=O)[nH]1,n,n,n,x,x,x
COc1ccc(CC(=O)Nc2cc(S(=O)(=O)N3CCOCC3)ccc2N2CCOCC2)cc1OC,n,n,n,x,x,x
Cc1ccc(N=Cc2sc(O)c3ccccc23)c(C)c1,n,n,n,25,n,37
CCn1ccc(C(=O)Nc2c(C)nn(Cc3c(F)c(F)c(F)c(F)c3F)c2C)n1,n,n,n,n,x,x
CCOC(=O)Cc1csc(NC(=O)Cc2cccs2)n1,n,n,n,26,n,n
O=C(N/N=C/c1cc(Cl)ccc1O)C(=O)Nc1ccccc1OC(F)(F)C(F)F,n,n,n,27,n,n
COc1ccc2cc(C(=O)N/N=C/c3sc4ccccc4c3O)ccc2c1,n,n,n,n,x,x
COC(=O)c1ccc(-c2sc3nc(N4CCOCC4)c4c(c3c2N)CCCC4)o1,x,x,x,27,n,52
CCOc1ccc(NC(=S)N2CCC(NC(=O)c3ccccc3C)CC2)cc1,n,n,n,x,x,x
CCC(=O)c1ccc(OCc2cn(CC(=O)c3ccc(O)cc3)nn2)cc1,n,n,n,x,x,x
CCN1CCN(c2cc(C)c3cc(NC(=S)N4CCN(c5ccccc5)CC4)ccc3n2)CC1,n,n,n,26,25,37
O=S(=O)(Nc1ccc(-c2csc(-c3ccccc3)n2)cc1)c1ccc(F)cc1,n,n,n,n,x,x
C=CCOC(=O)Nc1ccc(Cl)cc1NC(=O)OCC=C,n,n,n,n,x,x
O=S1(=O)C=C(Sc2nc3ccccc3s2)c2ccccc21,x,x,x,26,n,n
COc1cc(/C=C(/C#N)c2nc3ccccc3[nH]2)ccc1OCC(=O)Nc1ccccc1C(C)C,n,n,n,77,80,113
NC(Cc1ccc(F)cc1)c1csc(Nc2nccc(C(F)(F)F)n2)n1 (stereo not drawn),n,n,x,x,x,x
CC(C)CSC1=NSC2=NC(=O)/C(=C\c3coc4ccccc4c3=O)C(=N)N12,n,n,n,43,n,31
COC1=C(C)C(O)=C(C(=O)/C=C/c2ccccc2)C(=O)C1(C)C,n,n,n,x,x,x
CC1(C(=O)NS(=O)(=O)c2ccc(C#N)cc2)CCN1C(=O)Cc1ccsc1 (stereo not drawn),n,n,x,x,x,x
COc1ccc(N/C=C2\CCOC2=O)cc1,n,n,n,26,n,n
Cc1cnc2nc(-c3ccccc3)ccc2c1,n,n,x,x,x,x
O=c1c(Br)c(Br)cnn1-c1ccccc1,n,n,n,35,n,n
O=C(/C=C/c1ccc(N2CCC(c3ccccc3)=N2)cc1)c1ccccc1,x,x,x,38,n,n
C[C@H](CO)N1C[C@H](C)[C@@H](CN(C)S(=O)(=O)c2ccc(-n3cccn3)cc2)OCc2cn(nn2)CCCC1=O,n,n,n,x,x,x

# High-throughput results deposited in PubChem BioAssay by The Scripps Research Institute Molecular Screening Center.
